Experiment [1] is described as follows: qHTS Screen of the MIPE 4.0 Collection Against Ewings Sarcoma (RDES) (AID 1259252). Also: nearly all actives have a fitted effect of over 35% in size. Also: potency is read from the fitted curve at half-maximal effect. An outline of the steps:
(§1)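 Log-phase cells in RPMI with 5% FBS attached for 4 h, then received compounds as a titration for 48 h at 37C, 5% CO2. Viability was read by CellTiter-Glo luminescence and normalized to DMSO and no-cell wells.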

A short description of experiment [2]: qHTS Screen of the MIPE 4.0 Collection Against Ewings Sarcoma (TC71) (AID 1259253). Also: nearly all actives have a fitted effect of over 40% in size. Also: potency is read from the fitted curve at half-maximal effect. A digest of the protocol: as §1
A short description of experiment [3]: qHTS Screen of the MIPE 4.0 Collection Against Ewings Sarcoma (EW8) (AID 1259255). Also: nearly all actives have a fitted effect of over 35% in size. Also: potency is read from the fitted curve at half-maximal effect. A digest of the protocol:
as §1

A short description of experiment [4]: qHTS Screen of the MIPE 4.0 Collection Against Ewings Sarcoma (TC32) (AID 1259256). Also: nearly all actives have a fitted effect of over 45% in size. Also: potency is read from the fitted curve at half-maximal effect. An outline of the steps:
as §1

Experiment [5] is described as follows: qHTS assay to identify small molecule inhibitors of chordoma cells - UCH-1 (AID 1259355). Also: nearly all actives have a fitted effect of over 55% in size. An outline of the steps:
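Screening used approved and investigational drugs in 15-point titration against 800 seeded cells per well. A fixed combination of auranofin with camptothecin, doxorubicin, rubitecan and topotecan followed compound addition, and growth was scored by CellTiter-Glo after 48hr.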

The nature of experiment [6]: qHTS assay to identify small molecule inhibitors of chordoma cells - UCH-2 (AID 1259356). Also: series mostly up to about 46 µM.
The nature of experiment [7]: P-glycoprotein substrates identified in KB-8-5-11 adenocarcinoma cell line, qHTS therapeutic library screen (AID 1346987). Also: nearly all actives have a fitted effect of over 65% in size. Also: potency is read from the fitted curve at half-maximal effect. An outline of the steps:
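Luminescence from CellTiter-Glo, read 5 min after addition, quantified survival of KB-8-5-11 (P-gp-overexpressing) cells exposed to compounds for 72 h. AC50 was derived from concentration-response curves.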

The nature of experiment [8]: NS1 protein of Zika virus - qHTS assay to identify small molecule inhibitors in human HEK 293 cells (AID 1347053). Also: nearly all actives have a fitted effect of over 55% in size. Also: potency is read from the fitted curve at half-maximal effect. An outline of the steps: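 Compound-treated (1 h pre-infection) HEK 293 cells infected with ZIKV MR766, MOI = 0.5; after 24 h at 37 C, NS1 read by TR-FRET; data normalized to uninfected and infected controls.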
Experiment [9] in a line: Identifying Small Molecule Inhibitors of Pancreatic Cancer Stem Cells (A2780, Spheroid) (AID 1259357).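 Also: spheroids pre-formed over 14 days in stem cell medium on hydrogel; compound exposure lasted 48 h before the ATP luminescence read.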 As to conditions: Potency: A2780 spheroid viability. A digest of the protocol:
(§2)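 Viability is scored by CellTiter-Glo luminescence 48 h after dosing, expressed as percent activity against vehicle and no-cell references. Spheroid formats rely on cells cultured 14 days in stem cell media beforehand.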

The nature of experiment [10]: Identifying Small Molecule Inhibitors of Pancreatic Cancer Stem Cells (SN12C, Adherent) (AID 1259358).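 Also: cell survival measured after 48 h of compound exposure.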 Also: potency is read from the fitted curve at half-maximal effect. A digest of the protocol: (§3)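 Spheroids grown 14 days in stem cell media on hydrogel-coated nonadherent plates; 2D lines seeded directly. Compounds added after 4 h attachment, 48 h at 37C, 5% CO2; CellTiter-Glo luminescence normalized to DMSO (no inhibition) and no-cell wells (full inhibition).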

The nature of experiment [11]: Identifying Small Molecule Inhibitors of Pancreatic Cancer Stem Cells (SN12C, Spheroid) (AID 1259360). Particulars: Potency: SN12C spheroid viability. A digest of the protocol: as §2
Experiment [12] is described as follows: Identifying Small Molecule Inhibitors of Pancreatic Cancer Stem Cells (A278, Adherent) (AID 1259361). Also: nearly all actives have a fitted effect of over 35% in size. A digest of the protocol: as §3
Experiment [13] in a line: Identifying Small Molecule Inhibitors of Pancreatic Cancer Stem Cells (Panc1, Adherent) (AID 1259362). Also: potency is read from the fitted curve at half-maximal effect. As to conditions: Potency: viability. An outline of the steps: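 Endpoint: ATP-based luminescence, 48 h drug exposure. Bortezomib at 9.2 uM final as full-kill control; DMSO vehicle as negative control; activity normalized between vehicle and cell-free wells.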

Values joined by “and” are separate entries in the source; they are usually repeats but may differ in a detail not shown here. Equal values may be shown once. Inconclusive results are not listed. Active and inactive are the calls of the source. Calls follow the shape of the dose curve; as a rule, active = well fitted curve in the direction sought with a large enough effect; inconclusive = small, poorly fitted or top-dose-only effect, or another doubt; inactive = no such curve, though single readings can be large; an effect the other way counts as inactive or inconclusive.

Turning to `CN(C)[C@@H]1C(=O)C(C(N)=O)=C(O)[C@@]2(O)C(=O)C3=C(O)c4c(O)cccc4[C@@](C)(O)[C@H]3[C@H](O)[C@@H]12`, the Potency result in experiment [1], in experiment [2], in [3], in [4], in experiment [5] and in [6] was “inactive” in each case. Moreover, in experiment [7], the Potency result was “inactive”.

For `O=[N+]([O-])c1ncc[nH]1`, the Potency entry in [1], in experiment [2], in [3], in experiment [7] and in [8] was “inactive” each time.

Turning to `C=C[C@@H]1CN2CCC1C[C@H]2[C@H](O)c1ccnc2ccccc12` (stereo partly specified), the results for the Potency in experiment [1], in experiment [2] and in experiment [4] were 23.5 µM (active), 20.9 µM (active) and 18.7 µM (active), respectively.

With `C[C@]12Cc3cn[nH]c3C[C@@H]1CC[C@@H]1[C@H]2CC[C@@]2(C)[C@H]1CC[C@]2(C)O`, the Potency is 2.96 µM (active) in [1], 2.96 µM (active) in [2], 2.96 µM (active) in experiment [3] and 3.32 µM (active) in [4]. The Potency result in experiment [7] and in experiment [8] was “inactive” throughout.

As to `C[C@]12CC[C@H]3[C@@H](CCC4=CC(=O)CC[C@@]43C)[C@H]1CC[C@H]2O`, the Potency result in experiment [1], in [2], in experiment [3] and in [4] was “inactive” throughout. Besides, in [7], the Potency is 11.8 µM (active).

`CC(=Cc1csc(C)n1)[C@@H]1C[C@H]2O[C@]2(C)CCC[C@H](C)[C@@H](O)[C@@H](C)C(=O)C(C)(C)[C@@H](O)CC(=O)O1`: the Potency entry in [1], in experiment [2], in experiment [3] and in experiment [4] was “inactive” in each case. In experiment [7], the Potency was 0.001 µM (active).

For the compound `CCC(=O)OC1CCC2C3CCC4=CC(=O)CC[C@@]4(C)C3CC[C@]12C` (stereo partly specified), the Potency entry in experiment [1], in experiment [2], in experiment [3], in experiment [4] and in experiment [8] was “inactive” each time.

As for `COc1ccc2c(c1)[C@]13CCCCC1C(C2)N(C)CC3` (stereo partly specified), the Potency entry in [1], in experiment [2], in experiment [3], in [4], in experiment [7] and in [8] was “inactive” each time.

In the case of `CC(=O)Nc1ccc(OC[C@](C)(O)C(=O)Nc2ccc([N+](=O)[O-])c(C(F)(F)F)c2)cc1`, the Potency result in experiment [1], in [2], in [3], in experiment [4], in experiment [9] and in experiment [10] was “inactive” in each case. Further, the Potency entry in experiment [11], in experiment [13], in [7] and in [8] was “inactive” each time. Besides, the IC50 (viability decrease) result in experiment [12] was “inactive”.

For `Cc1[nH]nc2ccc(-c3cncc(OC[C@@H](N)Cc4c[nH]c5ccccc45)c3)cc12`, the Potency in [1] was 0.209 µM (active); in experiment [2] it was 0.372 µM (active); in experiment [3] it was 2.09 µM (active); in experiment [4], 4.69 µM (active); in experiment [7], 526 nM (active) and 5.17 µM (active); in [8], 5.9 µM (active).

For `O=C1CCC[C@@H]2[C@H]3CCCN4CCC[C@@H](CN12)[C@@H]34`, the Potency result in [1], in experiment [2], in experiment [3], in [4], in experiment [7] and in experiment [8] was “inactive” each time.

In the case of `C=CCON=C(C[C@H]1O[C@@H]2O[C@]3(C)CC[C@@H]4[C@H](C)CC[C@@H]([C@H]1C)[C@@]24OO3)[C@H]1O[C@@H]2O[C@]3(C)CC[C@H]4[C@H](C)CC[C@@H]([C@@H]1C)[C@@]24OO3`, the Potency was 0.469 µM (active) in experiment [1]; 0.418 µM (active) in [2]; 0.296 µM (active) in experiment [3]; 0.0935 µM (active) in experiment [10]; 0.0662 µM (active) in experiment [13]; 16.6 µM (active) in [7]. Further, the IC50 (viability decrease) in [12] is 0.0526 µM (active).

Take `CCCC[N+]1(C)[C@H]2CC(OC(=O)[C@H](CO)c3ccccc3)C[C@H]1[C@H]1O[C@H]12` (stereo partly specified): the Potency entry in experiment [1], in [2], in experiment [3], in experiment [4], in [7] and in [8] was “inactive” in each case.

With `COCC1(CO)C(=O)C2CCN1CC2` (stereo unspecified), the Potency in experiment [1] is 2.09 µM (active); in [2], 2.35 µM (active); in experiment [3], 2.64 µM (active); in experiment [4], 2.35 µM (active). Also, the Potency entry in experiment [7] and in [8] was “inactive” throughout.

Consider `Clc1ccccc1C(c1ccccc1)(c1ccccc1)n1cccn1`, for which the Potency in experiment [1] was 1.05 µM (active); in [2], 1.05 µM (active); in experiment [3] it was 1.05 µM (active); in experiment [4], 0.935 µM (active). In experiment [7], the Potency entry is “inactive”.

In the case of `C=C[C@@H]1CN2CCC1C[C@@H]2[C@@H](O)c1ccnc2ccccc12` (stereo partly specified), the Potency in experiment [1] is 16.6 µM (active); in experiment [2], 18.7 µM (active).

As to `Cc1ccccc1-n1c(Cn2ncc3c(N)ncnc32)nc2cccc(C)c2c1=O`, the Potency in [1] is 10.5 µM (active); in [2], 16.6 µM (active); in experiment [3], 26.4 µM (active); in experiment [4], 11.8 µM (active). Besides, the Potency result in experiment [7] and in experiment [8] was “inactive” each time.

For `C#CC1(O)CCC2C3CCC4=CC(=O)CCC4(C)C3CCC21C` (stereo unspecified), the Potency result in [1], in experiment [2], in experiment [3], in experiment [4], in [7] and in [8] was “inactive” in each case.

Consider `CC(=O)O[C@@]12CO[C@H]1C[C@H](O)[C@@]1(C)C(=O)[C@H](O)C3=C(C)[C@@H](O)C[C@@](O)([C@@H](OC(=O)c4ccccc4)[C@@H]21)C3(C)C`, for which the Potency in experiment [1] was 2.35 µM (active); in [2], 23.5 µM (active); in [3], 2.35 µM (active); in experiment [7], 7.43 µM (active).

For the compound `CN[C@@H]1Cc2cccc3[nH]c(=O)n(c23)C1`, the Potency result in experiment [1], in experiment [2], in experiment [3], in experiment [4], in [7] and in experiment [8] was “inactive” each time.

For the compound `Cc1nc(-c2ccc(-c3ccc(C(=O)N4CCc5cc6c(cc54)C4(CCN(C)CC4)CO6)cc3)c(C)c2)no1`, the Potency result in experiment [1], in experiment [2], in experiment [3], in [4], in experiment [10] and in [7] was “inactive” in each case. Also, the Potency result in experiment [8] was “inactive”. In addition, the Potency in [13] is 16.6 µM (active).

The values are drawn from PubChem BioAssay (NCATS).
